This note sets out measurements from PubChem BioAssay (EPA / NIEHS).

The structures appear in SMILES notation. Calls of active or inactive are those of the source. Rule for the calls: active = hit-call score of the fitted dose curve at least 0.9, where 1 is the maximum; inactive = score below 0.9.

Conditions in all cases: mRNA level, 48 h; actives raise or lower the signal
Read-out in assay [1]: Peroxisomal acyl-coenzyme A oxidase 1 (ACOX1) gene, ACOX1 (gene 51)
The assay is described as follows: LTEA_HepaRG_ACOX1: Life Technologies and Expression Analysis (LTEA) Assay for Peroxisomal acyl-coenzyme A oxidase 1 (ACOX1) gene using HepaRG (AID 2283467). In short, it runs like this:
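HepaRG cells, plated 48 h then switched to serum-free induction medium, were exposed in duplicate for 48 h to 8-point half-log concentrations up to 100 uM in 0.5% DMSO. ACOX1 mRNA was measured by qRT-PCR, normalized to ACTB/GAPDH/POLR2A, and fitted bidirectionally versus DMSO.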

Read-out in assay [2]: Alkaline Phosphatase, Placental (ALPP) gene, ALPP (gene 250)
The assay is described as follows: LTEA_HepaRG_ALPP: Life Technologies and Expression Analysis (LTEA) Assay for Alkaline Phosphatase, Placental (ALPP) gene using HepaRG (AID 2283468). In short, it runs like this: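 HepaRG cells plated 48 h, then exposed in duplicate for 48 h in serum-free induction medium to 8-point half-log series from 100 uM in 0.5% DMSO. ALPP mRNA by TaqMan qRT-PCR, normalized to ACTB/GAPDH/POLR2A; bidirectional fit versus DMSO.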

Read-out in assay [3]: Bcl-2 (BAD) gene, BAD (gene 572)
The assay is described as follows: LTEA_HepaRG_BAD: Life Technologies and Expression Analysis (LTEA) Assay for Bcl-2 (BAD) gene using HepaRG (AID 2283469). In short, it runs like this:
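Differentiated HepaRG cells were exposed in duplicate in 0.5% DMSO for 48 h to eight-point half-log concentrations up to 100 uM. BAD mRNA was measured by Fluidigm TaqMan qRT-PCR, normalized to ACTB, GAPDH and POLR2A, and fitted bidirectionally against DMSO.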

Read-out in assay [4]: Bcl-2 (BAX) gene, BAX (gene 581)
Briefly: LTEA_HepaRG_BAX: Life Technologies and Expression Analysis (LTEA) Assay for Bcl-2 (BAX) gene using HepaRG (AID 2283470). The method, boiled down:
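HepaRG (human liver), 48 h exposure, duplicate wells. 8-pt curve, half-log from 100 uM, 0.5% DMSO. BAX transcript by TaqMan qRT-PCR; ACTB/GAPDH/POLR2A normalization; gain or loss vs DMSO baseline.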

Read-out in assay [5]: adenosine kinase (ADK) gene, ADK (gene 132)
The assay is described as follows: LTEA_HepaRG_ADK: Life Technologies and Expression Analysis (LTEA) Assay for adenosine kinase (ADK) gene using HepaRG (AID 2283471). The method, boiled down:
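HepaRG (human liver), 48 h chemical exposure, 8-pt half-log series, top 100 uM, 0.5% DMSO vehicle. Readout: ADK mRNA by qRT-PCR vs housekeeping genes; bidirectional curve fit relative to DMSO baseline.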

Read-out in assay [6]: Alpha-fetoprotein (AFP) gene, AFP (gene 174)
The assay is described as follows: LTEA_HepaRG_AFP: Life Technologies and Expression Analysis (LTEA) Assay for Alpha-fetoprotein (AFP) gene using HepaRG (AID 2283472). The method, boiled down: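 HepaRG, single lot; 48 h post-plating -> serum-free induction medium; cpd 8-pt, 100 uM top, half-log, 0.5% DMSO, duplicate, 48 h. RNA -> qRT-PCR AFP, norm ACTB/GAPDH/POLR2A. Bidirectional fit vs DMSO.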

Read-out in assay [7]: Apoptosis regulator Bcl-2 (Homo sapiens) (UniProt P10415)
Briefly: LTEA_HepaRG_BCL2: Life Technologies and Expression Analysis (LTEA) Assay for Bcl-2 gene using HepaRG (AID 2283475). The method, boiled down:
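HepaRG, plated 48 h then switched to serum-free induction medium; dosed 48 h, 8 conc. (max 100 uM, half-log steps), duplicate, 0.5% DMSO. Lysis in RLT, RNA isolated, TaqMan qRT-PCR for BCL2; ACTB/GAPDH/POLR2A normalisation; bidirectional fit vs DMSO.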

Read-out in assay [8]: Bcl-2 (BID) gene, BID (gene 637)
Briefly: LTEA_HepaRG_BID: Life Technologies and Expression Analysis (LTEA) Assay for Bcl-2 (BID) gene using HepaRG (AID 2283476). The method, boiled down:
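Transcript levels of BID, measured by qRT-PCR and normalized to three housekeeping genes, were fitted bidirectionally against DMSO controls. Cells were HepaRG, dosed 48 h at up to 100 uM.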

Read-out in another assay: Caspase-3 (Homo sapiens) (UniProt P42574)
The assay is described as follows: LTEA_HepaRG_CASP3: Life Technologies and Expression Analysis (LTEA) Assay for cysteine-aspartic acid protease (CASP3) using HepaRG (AID 2283477). In short, it runs like this: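 Differentiated HepaRG cells, plated 48 h, were treated in duplicate in serum-free induction medium for 48 h with eight half-log concentrations up to 100 uM in 0.5% DMSO. CASP3 mRNA measured by qRT-PCR, normalized to ACTB, GAPDH, POLR2A.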

Read-out in assay [9]: Cytochrome P450 (CYP24A1), CYP24A1 (gene 1591)
Briefly: LTEA_HepaRG_CYP24A1: Life Technologies and Expression Analysis (LTEA) Assay for Cytochrome P450 (CYP24A1) using HepaRG (AID 2283478). In short, it runs like this: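 HepaRG cells plated 48 h, then exposed in duplicate in serum-free induction medium for 48 h to 8-point half-log series from 100 uM in 0.5% DMSO. CYP24A1 mRNA by Fluidigm qRT-PCR, normalized to ACTB, GAPDH, POLR2A; bidirectional fit versus DMSO.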

Read-out in assay [10]: Cytochrome P450 (CYP1A2), CYP1A2 (gene 1544)
The assay is described as follows: LTEA_HepaRG_CYP1A2: Life Technologies and Expression Analysis (LTEA) Assay for Cytochrome P450 (CYP1A2) using HepaRG (AID 2283479). The method, boiled down: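 Differentiated human HepaRG cells in serum-free induction medium exposed 48 hours in duplicate to 8 half-log concentrations from 100 uM, 0.5% DMSO. CYP1A2 mRNA quantified by qRT-PCR, normalized to ACTB, GAPDH and POLR2A; bidirectional fitting versus DMSO.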

Read-out in assay [11]: cysteine-aspartic acid protease (CASP8), CASP8 (gene 841)
Briefly: LTEA_HepaRG_CASP8: Life Technologies and Expression Analysis (LTEA) Assay for cysteine-aspartic acid protease (CASP8) using HepaRG (AID 2283480). The method, boiled down:
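Differentiated HepaRG cells in serum-free induction medium, 48 h exposure, eight-point half-log series from 100 uM in 0.5% DMSO, duplicates. CASP8 mRNA by qRT-PCR, normalized to ACTB, GAPDH, POLR2A; bidirectional fit versus DMSO.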

Read-out in assay [12]: Cytochrome P450 (CYP2B6), CYP2B6 (gene 1555)
The assay is described as follows: LTEA_HepaRG_CYP2B6: Life Technologies and Expression Analysis (LTEA) Assay for Cytochrome P450 (CYP2B6) using HepaRG (AID 2283481). The method, boiled down:
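Differentiated human HepaRG cells in serum-free induction medium, dosed in duplicate for 48 h over 8 half-log concentrations topping at 100 uM (0.5% DMSO). CYP2B6 mRNA measured by TaqMan qRT-PCR, normalized to ACTB, GAPDH, POLR2A; bidirectional fit versus DMSO.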

Read-out in assay [13]: Cytochrome P450 2C19 (Homo sapiens) (UniProt P33261)
Briefly: LTEA_HepaRG_CYP2C19: Life Technologies and Expression Analysis (LTEA) Assay for CYP2C19 using HepaRG (AID 2283482). The method, boiled down:
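Differentiated HepaRG cells in serum-free induction medium exposed 48 h in duplicate, 8 concentrations from 100 uM by half-log steps in 0.5% DMSO. CYP2C19 mRNA measured by TaqMan qRT-PCR, normalized to ACTB, GAPDH, POLR2A. Bidirectional fit versus DMSO.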

Read-out in the next assay: CYP2C8 (gene 1558)
The assay is described as follows: LTEA_HepaRG_CYP2C8: Life Technologies and Expression Analysis (LTEA) Assay for CYP2C8 using HepaRG (AID 2283483). The method, boiled down:
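Differentiated HepaRG cells in serum-free induction medium exposed 48 h in duplicate to 8 half-log concentrations from 100 uM in 0.5% DMSO. CYP2C8 mRNA by qRT-PCR normalized to ACTB, GAPDH, POLR2A; bidirectional fit versus DMSO.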

Read-out in another assay: CYP2C9 (gene 1559)
Briefly: LTEA_HepaRG_CYP2C9: Life Technologies and Expression Analysis (LTEA) Assay for CYP2C9 using HepaRG (AID 2283484). The method, boiled down: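 Differentiated human HepaRG cells in serum-free induction medium were exposed 48 h to chemicals in 8-point half-log series from 100 uM (0.5% DMSO), in duplicate. CYP2C9 mRNA was measured by qRT-PCR, normalized to ACTB/GAPDH/POLR2A, with bidirectional fitting versus DMSO.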

Read-out in another assay: BCL2L11 (gene 10018)
Briefly: LTEA_HepaRG_BCL2L11: Life Technologies and Expression Analysis (LTEA) Assay for Bcl-2 (BCL2L11) gene using HepaRG (AID 2283473). The method, boiled down: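 Differentiated human HepaRG cells were exposed 48 h in serum-free induction medium to eight half-log concentrations up to 100 uM in 0.5% DMSO, in duplicate. BCL2L11 mRNA was quantified by TaqMan qRT-PCR, normalized to ACTB, GAPDH and POLR2A; induction or repression fitted versus DMSO.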

Sequence of Apoptosis regulator Bcl-2 (Homo sapiens) (P10415 whole entry, looked up): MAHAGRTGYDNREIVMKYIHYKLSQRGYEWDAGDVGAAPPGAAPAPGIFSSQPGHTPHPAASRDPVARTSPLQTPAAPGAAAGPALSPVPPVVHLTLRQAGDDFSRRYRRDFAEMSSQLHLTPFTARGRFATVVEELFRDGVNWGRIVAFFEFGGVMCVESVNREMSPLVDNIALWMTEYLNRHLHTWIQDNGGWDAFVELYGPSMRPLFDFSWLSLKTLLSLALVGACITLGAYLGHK
Sequence of Caspase-3 (Homo sapiens) (P42574 whole entry, looked up): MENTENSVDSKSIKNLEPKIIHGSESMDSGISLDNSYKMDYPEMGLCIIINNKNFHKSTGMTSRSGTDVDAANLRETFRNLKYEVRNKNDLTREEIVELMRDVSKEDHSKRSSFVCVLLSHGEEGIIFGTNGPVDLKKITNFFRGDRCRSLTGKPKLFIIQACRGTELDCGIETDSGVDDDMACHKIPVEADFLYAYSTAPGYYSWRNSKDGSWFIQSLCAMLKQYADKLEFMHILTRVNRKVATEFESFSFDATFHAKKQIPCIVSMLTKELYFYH
Sequence of Cytochrome P450 2C19 (Homo sapiens) (P33261 whole entry, looked up): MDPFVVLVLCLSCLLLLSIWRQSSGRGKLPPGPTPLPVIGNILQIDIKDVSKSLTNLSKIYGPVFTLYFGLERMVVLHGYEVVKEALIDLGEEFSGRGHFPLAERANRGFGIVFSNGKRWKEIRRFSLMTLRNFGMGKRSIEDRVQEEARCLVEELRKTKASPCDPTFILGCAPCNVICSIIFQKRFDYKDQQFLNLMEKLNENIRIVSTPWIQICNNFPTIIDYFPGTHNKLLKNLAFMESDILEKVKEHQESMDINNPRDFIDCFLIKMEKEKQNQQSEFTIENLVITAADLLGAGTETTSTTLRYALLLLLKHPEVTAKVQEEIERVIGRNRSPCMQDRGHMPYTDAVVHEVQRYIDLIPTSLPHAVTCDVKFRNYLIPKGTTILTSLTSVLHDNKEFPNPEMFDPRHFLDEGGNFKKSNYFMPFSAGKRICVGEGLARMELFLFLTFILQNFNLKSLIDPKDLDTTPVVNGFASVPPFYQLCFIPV

As to `C=CCC1=C(C)[C@@H](OC(=O)[C@@H]2[C@@H](C=C(C)C)C2(C)C)CC1=O`, the call in [1], in [3], in assay [4], in assay [5], in assay [7] and in assay [8] was inactive. The result (with Caspase-3 (Homo sapiens); in assay [9]; in assay [10]; in assay [11]; in [13]; in the assay with CYP2C8 (gene 1558)) was inactive. Further, in the assay with CYP2C9 (gene 1559), the call was inactive. The AC50 is 81.2 µM (active) in assay [2], 50 µM (active) in assay [6] and 85.4 µM (active) in [12].

For `N#Cc1cc(Br)c(O)c(Br)c1`, the half-maximal activity concentration (AC50) in assay [1] was 11.1 µM (active); in [2], 8.91 µM (active); in assay [5], 6.14 µM (active); in assay [6] it was 13.9 µM (active); in the assay with BCL2L11 (gene 10018), 10.4 µM (active); in assay [7], 10 µM (active). Moreover, the AC50 was 7.76 µM (active) with Caspase-3 (Homo sapiens); 12.9 µM (active) in assay [10]; 23.6 µM (active) in assay [11]; 9.97 µM (active) in assay [12]; 13.9 µM (active) in assay [13]; 25.3 µM (active) in the assay with CYP2C8 (gene 1558). In the assay with CYP2C9 (gene 1559), the AC50 is 14.4 µM (active). The result in assay [3], in assay [4], in assay [8] and in [9] was inactive.

For `N#CC(CCc1ccc(Cl)cc1)(Cn1cncn1)c1ccccc1` (centres undefined), the concentration at half-maximal activity (AC50) is 34.3 µM (active) in assay [1]; 21.9 µM (active) in assay [2]; 68 µM (active) in assay [4]; 15.8 µM (active) in [6]; 66.7 µM (active) in [7]; 85.6 µM (active) in assay [10]. Further, the concentration at half-maximal activity (AC50) in assay [12] is 50 µM (active); in [13], 76.1 µM (active); with CYP2C8 (gene 1558), 73.7 µM (active); with CYP2C9 (gene 1559), 59.8 µM (active). For the same compound, the compound was called inactive (in assay [3]; in assay [5]; in assay [8]; with Caspase-3 (Homo sapiens); in [9]; in assay [11]).
